From PubChem BioAssay AID893 (National Center for Advancing Translational Sciences (NCATS), 2007)
Screen size: about 75,000 compounds; about 5,700 (7.6%) were called active. Inconclusive results (about 7%) are left out. This is one part of a sample in which actives are shown more often than they occur. Unmarked numbers belong to inactive results. The call rests on the fitted dose curve; in most records, active means well fitted inhibition curve with a large enough effect; inconclusive means small, poorly fitted or top-dose-only effect; inactive means no such curve, though single readings can be large or run the other way.

Each compound was assayed against 3-hydroxyacyl-CoA dehydrogenase type-2 (Homo sapiens) (UniProt Q99714) (assay: qHTS Assay for Inhibitors of HSD17B4, hydroxysteroid (17-beta) dehydrogenase 4). Conditions: recombinant HSD17B10, NADH fluorescence kinetic; series mostly up to 57.1 µM; activity change, negative = inhibition: at the top concentration.
Method in brief: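 His-tagged E. coli-expressed HADH2 at 20 nM in 100 mM Tris-HCl pH 9.0 with 0.01 % Tween-20, preincubated 15 min with compound at room temperature. Reaction with 1 mM NAD+ and 90 uM beta-hydroxybutyryl coenzyme A; NADH fluorescence (360/450 nm) read kinetically over 4 min, last minus first point.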
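Further: the protocol describes HADH2 (HSD17B10) and not the HSD17B4 of the title; nearly all actives have a fitted effect of over 70% in size.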
On the % scale 0 is the no-effect control and ±100 the full control effect; potency means the concentration at half of the fitted maximal effect.

Compound	activity change, negative = inhibition	Potency
Cc1cc(NS(=O)(=O)c2ccccc2)no1	3.57%	–
O=C(O)CN(Cc1ccco1)S(=O)(=O)c1ccc(F)cc1	3.03%	–
O=C(c1ccc2c(c1)OCCO2)C1CCN(S(=O)(=O)c2cccc(F)c2)CC1	17.6%	–
COc1cc(-c2nc(-c3ccncc3)no2)cc(OC)c1OC	-1.31%	–
Cc1cc(NC(=O)CSc2nnc(-c3ccc(Cl)s3)o2)no1	–	31.6 µM (active)
C=CCn1c(COc2ccccc2)nnc1SCC(=O)NCC(=O)OCC	0.839%	–
COC(=O)[C@H]1C[C@@H]1[C@H](NC(=O)Oc1ccc(F)cc1)c1ccccc1	-6.57%	–
CSC1=NCCN1C(=O)c1ccc(S(=O)(=O)N2CCOCC2)cc1	0.893%	–
O=C(COC(=O)C12CC3CC(CC(C3)C1)C2)NCc1ccco1	-13.9%	–
CCCC[C@@H]1C[C@H]1C(NC(=O)c1ccco1)c1ccc(C(=O)OC)cc1 (some centres undefined)	-1.66%	–
CC(=O)c1cccc(NC(=O)c2ccncc2)c1	-9.24%	–
O=C(O)C(O)[C@@](O)(Cc1ccc(O)cc1)C(=O)O (some centres undefined)	-0.363%	–
CCn1c(SCC(=O)Nc2nc3ccc(OC)cc3s2)nnc1-c1ccoc1C	-3.39%	–
CCOC(=O)C1CCCCN1Cc1ccc(OC)c(OC)c1OC (centres undefined)	3.61%	–
COc1cccc(NC(=O)C(C)Oc2ccccc2)c1 (centres undefined)	-0.198%	–
CCOCCCNC(=O)c1c[nH]c2cc(C)ccc2c1=O	-2.6%	–
O=C(NCc1ccccn1)c1c(O)c2c([nH]c1=O)CCCC2	-2.63%	–
COCC(C)N=CC1=C(O)CC(C)(C)CC1=O (centres undefined)	1.61%	–
Cc1c(O)cc(O)c2c(=O)c(-c3ccc(O)cc3)coc12	1.02%	–
Cn1c(C(=O)N2CCC(C(N)=O)CC2)cc2c(=O)n(C)c3ccccc3c21	-10.8%	–
CCOC(=O)c1sc(=S)n2c1[nH]c(=O)c1ccc(C(=O)OC)cc12	–	20 µM (active)
O=C(O)[C@H](CCc1ccccn1)c1ccccc1	1.79% [at 11.4 µM]	–
CC(C)[C@@H](OCc1ccccc1)[C@H](C)/C=N\OC[C@@H](C)[C@H](OCc1ccccc1)C(C)C	2.53% [at 11.4 µM]	–

Compound	activity change, negative = inhibition	Potency
CC(C)OCCCNc1ncnc2c1[nH]c1ccc(F)cc12	–	25.1 µM (active)
O=C(Cn1c(=O)sc2ccccc21)Nc1nc2c(s1)CCCC2	10.3%	–
NC(=NC(=O)c1ccccc1)C1=C(O)CCC1=O	2.94%	–
CC(=O)CC(C)C	5.18%	–
Fc1ccc(-c2nnc(CSc3nnc(-c4ccc5c(c4)OCO5)o3)o2)cc1	0.775%	–
Cc1cc(Nc2ccc(Br)cc2F)n2ncnc2n1	3.99%	–
CCCC(=O)Nc1cccc(-c2cn3ccsc3n2)c1	11.3%	–
CCOC(=O)c1cc2n(c1C)-c1ccccc1C2=O	3.78%	–
CCn1nc(NC(=O)c2ccco2)c2cc3ccc(C)cc3nc21	–	20 µM (active)
COc1c(C(C)C)oc2cc3oc(=O)ccc3cc12	92%	–
COC(=O)c1cc(S(=O)(=O)NC2CCN(Cc3ccccc3)CC2)cn1C	-3.37%	–
CC(=O)N(Cc1cccs1)C1CCOC(C)(C)C1 (centres undefined)	-3.43%	–
CCCn1c(-c2ccc(F)cc2)nc2c(NCC3CCCN3CC)nc(C)nc21 (centres undefined)	–	31.6 µM (active)
O=c1cc(CSc2ccc(Cl)cc2)nc(N2CCOCC2)[nH]1	3.58%	–
CC(C)c1cc(CN(C)C)c(O)c(C(C)(C)C)c1	5.05% [at 11.4 µM]	–
Nc1ncn(C2OC(CO)C(O)C2O)c(=O)n1 (centres undefined)	3.46%	–
c1ccc(CCC2=NCCn3cccc32)cc1	4.34%	–
COCCn1c(=O)[nH]c2cc(C(=O)NCc3cccnc3)ccc2c1=O	–	31.6 µM (active)
O=S(=O)(O)CCN1CCOCC1	1.92%	–
CCN1C(=O)C(C(=O)NC(C)c2ccccc2)C2CC1(C)Oc1ccccc12 (centres undefined)	1.95%	–
N#Cc1nc(COc2ccc(Cl)cc2)oc1N1CCCC1	-12.5%	–
NC(=O)CSC1=Nc2ccccc2C2=NC(CCC(=O)NCc3ccc(F)cc3)C(=O)N12 (centres undefined)	–	31.6 µM (active)
CC(C)C1=CC2=CC[C@@H]3[C@](C)(CO)CCC[C@]3(C)C2CC1 (some centres undefined)	9.63%	–

Compound	activity change, negative = inhibition	Potency
COCCn1c(=O)c(-c2ccccc2)nc2cnc(N3CCOCC3)nc21	–	20 µM (active)
Cn1c(-c2ccco2)nc2cc3ccccc3cc21	–	25.1 µM (active)
CCN(CC)S(=O)(=O)c1cccc(C(=O)Nc2ccccc2)c1	2.56%	–
O=C(Nc1nc(-c2ccncc2)cs1)C1COc2ccccc2O1 (centres undefined)	–	31.6 µM (active)
O=C(Nc1ccccc1F)C1C2C=CC3(O2)C1C(=O)N(c1cccnc1)C3C(=O)NC1CCCCC1 (centres undefined)	-2.23%	–
CC(=O)OCC1OC(C#Cc2ccccc2Cl)C=CC1OC(C)=O (centres undefined)	-6.58% [at 11.4 µM]	–
Cc1cccc(Br)c1	2.64%	–
Cc1cc(C)cc(N(C(C)C(=O)Nc2c(C)n(C)n(-c3ccccc3)c2=O)S(C)(=O)=O)c1 (centres undefined)	9.82%	–
CC1(C)CC(=O)NC=C(c2ccccc2)C1	-6.53%	–
COc1ccc2[nH]cc(CCNc3ncnc4ccc(-c5ccccc5CN(C)C)cc34)c2c1	14.2%	–
COC(=O)[C@@]1(Cc2ccc(F)cc2)[C@H]2c3cc(C(=O)N4CCCC4)n(Cc4ccc(OC(F)(F)F)cc4)c3C[C@H]2CN1C(=O)c1ccccc1	3.57%	–
CCc1nc2oc3ccccc3c(=O)c2c(=O)n1Cc1ccc(OC)cc1	-5.68%	–
CC(=O)OCC(=O)[C@@]1(O)CCC2C3CCC4=CC(=O)CC[C@]4(C)C3C(=O)C[C@]21C (some centres undefined)	-6.18%	–
Cc1csc(-c2nc3ccccc3n2C)n1	–	31.6 µM (active)
C/C(=C\C(=O)c1cccnc1)Nc1ccc(C)c(C)c1	-6.77%	–
O=c1ccn(Cc2ccccc2Cl)cc1	–	inactive
CC(=O)c1cc2c(cc1N)OCO2	3.78%	–
COCCn1c(=O)c(-c2cccs2)nc2cncnc21	–	25.1 µM (active)
Cc1c(C(=O)OCC(=O)N(CCC#N)c2ccccc2)oc2c1ccc1ccccc12	–	31.6 µM (active)
c1ccc(-c2oc3ncnc(N4CCOCC4)c3c2-c2ccccc2)cc1	–	10 µM (active)
O=C(O)c1ccc(NC(=O)C2CCCCC2)cc1	-7.75%	–
Cc1c(NC(=O)C(C)OC(=O)c2cc3c4ccccc4n(C)c3s2)c(=O)n(-c2ccccc2)n1C (centres undefined)	–	3.98 µM (active)
CC(C)c1ccc(OCC(O)Cn2cnc3ccccc32)cc1 (centres undefined)	-11%	–
